Data reported in PubChem BioAssay (NCI).
Compounds without any hit were thinned out: in the full panel of roughly 83,000, 20% have a hit.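 Single-concentration screen, 48 h exposure, 96-well plates. Endpoint: percent growth. Below 10 = active.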 Unmarked numbers belong to inactive results. The source made the active and inactive calls.

What was measured:
Test in all cases: NCI-60 one-dose screen, 48 h (100 = growth as untreated, 0 = no growth, -100 = all killed)
Settings in all cases: 10 µM unless noted
BT-549 breast = test system: BT-549 breast
MDA-MB-435 melanoma = test system: MDA-MB-435 melanoma
SW-620 colon = test system: SW-620 colon
MCF7 breast = test system: MCF7 breast
HCT-116 colon = test system: HCT-116 colon
HCC-2998 colon = test system: HCC-2998 colon
KM12 colon = test system: KM12 colon
MDA-MB-468 breast = test system: MDA-MB-468 breast

SMILES	growth (BT-549 breast)	growth (MDA-MB-435 melanoma)	growth (SW-620 colon)	growth (MCF7 breast)	growth (HCT-116 colon)	growth (HCC-2998 colon)	growth (KM12 colon)	growth (MDA-MB-468 breast)
Cc1cn(-c2cc(NC(=O)c3ccc(C)c(-n4cc(-c5cnc6cccnn56)nn4)c3)cc(C(F)(F)F)c2)cn1	158%	57.7%	84.9%	98.6%	53.2%	82.2%	54.9%	99.1%
CC(C)(C)OC(=O)N1CCC2(CC1)Oc1ccccc1[C@H]1CC(c3ccc(Br)cc3)=NN12	78.5%	81.6%	83%	59.9%	74.1%	85.6%	49.9%	67.7%
NS(=O)(=O)c1ccc(Nc2nc(SCC(=O)c3ccc(F)cc3)nc3ccccc23)cc1	44.2%	0.411% (active)	50.5%	19.1%	39%	47.5%	19.4%	11.4%
O=C(COc1ccc(/C=C2/C(=O)Nc3ccc(Cl)cc32)cc1)Nc1ccc(Br)cc1	-34.2% (active)	-1.54% (active)	2.56% (active)	-26.9% (active)	-64% (active)	41.6%	2.45% (active)	38.4%
Cc1[nH]nc2ccc3nc(-c4cnn(CCO)c4)c4c(c3c12)CCCC4	46.3%	18.7%	29%	52.6%	33.8%	45.6%	18.8%	-0.783% (active)
O=C(N/N=C/c1c[nH]c2ccccc12)Nc1ccccc1Cl	1.24% (active)	2.02% (active)	26.1%	1.71% (active)	-12.7% (active)	-22% (active)	-44.2% (active)	-21.3% (active)
CC(=O)c1c2c(c3ccc4c5ccccc5ccc4n13)C(=O)c1ccccc1C2=O	113%	98.3%	107%	58%	102%	94.3%	85.8%	84.2%
CCCCCCCCCCCCCCCCCC(=O)Nc1ccc(OC)cc1	108%	115%	103%	93.3%	102%	122%	101%	99.8%
COc1cc(CNC(=O)C[C@H](C)CCC=C(C)C)ccc1OCc1cn(-c2cccc(C(F)(F)F)c2)nn1	92.3%	74.9%	38.7%		12.5%	111%	85%	64.9%
Nc1nn2c(-c3cc4ccccc4oc3=O)ccnc2c1N=Nc1ccccc1	29.5%	107%	93%	52.7%	6.75% (active)	105%	92%	78.3%
NS(=O)(=O)c1ccc(Nc2nc(N/N=C/c3cc(Br)c(O)c(Br)c3)nc(Nc3ccccc3)n2)cc1	-14.3% (active)	56.5%	41.2%	37.7%	28.9%	5.2% (active)	61.7%	-57.4% (active)
NS(=O)(=O)c1ccc(N2N=C(c3ccc(NC(=O)Nc4ccccc4)cc3)CC2c2ccc(Br)cc2)cc1 (stereo unspecified)	-81.1% (active)	-93.8% (active)	-3.46% (active)	-79.1% (active)	-68.1% (active)	-100% (active)	-15.7% (active)	-95% (active)
Cc1ccc(C(=O)Nc2ccc(-n3ccnc3)c(C(F)(F)F)c2)cc1C#Cc1cnc2cccnn12	-67.8% (active)	11.3%	31.2%	25.1%	0.409% (active)	29.9%	21.9%	-1.47% (active)
COc1ccc2c(c1)C(Sc1ccc(Cl)cc1)c1c(nc(N)c(C#N)c1N)O2 (stereo unspecified)	12.4%	75.8%	58.1%	26.7%	48%	94.2%	47%	77.9%
